Experimental data as given in PubChem BioAssay (NCI).
The panel holds about 79,000 compounds, 15% with a hit somewhere; the sample as a whole holds those more often. Calls of active or inactive are those of the source. Cut-off read from the data, not from the text of the source: active = growth inhibition above about 70%; inactive = the rest.

Assays:
[1] = NCI Yeast Anticancer Drug Screen. Data for the rad50 strain (AID 155);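 note: 0% = growth of vehicle-only cultures of the same strain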; conditions: S. cerevisiae rad50 strain growth inhibition; at 50.0 µM; active compounds read high
Procedure, shortened: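 Growth of the mutant yeast was measured after compound exposure and referenced to vehicle-treated cultures.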

[2] = NCI Yeast Anticancer Drug Screen. Data for the mec2-1 strain (AID 157); conditions: S. cerevisiae mec2-1 strain, at 50.0 µM, active compounds read high
Procedure, shortened: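 Mutant yeast (mec2-1) grown with compound; growth inhibition relative to vehicle control reported.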

[3] = NCI Yeast Anticancer Drug Screen. Data for the sgs1 mgt1 strain (AID 161);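 note: 0% = growth of cultures given vehicle only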; conditions: S. cerevisiae sgs1 mgt1 strain, at 50.0 µM, active compounds read high
Procedure, shortened: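 Growth of a repair-deficient yeast mutant was monitored after compound treatment and expressed as inhibition relative to vehicle-treated cultures.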

[4] = NCI Yeast Anticancer Drug Screen. Data for the cln2 rad14 strain (AID 165);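 note: 0% = growth equal to vehicle treated cultures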; conditions: S. cerevisiae cln2 rad14 strain, at 50.0 µM, active compounds read high
Procedure, shortened: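 Readout is yeast growth inhibition versus vehicle-treated controls, using a strain with cln2 and rad14 alterations exposed to compound.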

[5] = NCI Yeast Anticancer Drug Screen. Data for the bub3 strain (AID 167); conditions: S. cerevisiae bub3 mutant strain, at 50.0 µM, active compounds read high
Procedure, shortened: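 Whole-cell yeast assay. The mutant strain was incubated with compounds, and growth inhibition was determined by comparison with vehicle-treated cells.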

[6] = NCI Yeast Anticancer Drug Screen. Data for the mlh1 rad18 strain (AID 175); conditions: S. cerevisiae mlh1 rad18 strain growth inhibition; at 50.0 µM; active compounds read high
Procedure, shortened: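 Genetically defined yeast (DNA repair-deficient) exposed to compounds; growth inhibition determined relative to vehicle.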

Measured: growth inhibition

C=CCOCC1CO1 (stereo not given)
inactive: [1] 9.1% | [2] -5.1% | [3] 11.1% | [4] -8.6% | [5] -1.7% | [6] 15.8%

Cc1cccc(C#N)c1
inactive: [1] 3.55% | [2] -26.1% | [3] 1.2% | [4] -1.4% | [5] -7% | [6] -0.05%

Cc1nc2ccccc2c(=O)n1-c1ccccc1Cl
inactive: [1] 7.15% | [2] -4.65% | [3] -6.75% | [4] 12.9% | [5] 15.9% | [6] 9.8%

CCN(CC)CCn1ccc2ccccc21
inactive: [1] -11.4% | [2] -18.4% | [3] -9.85% | [4] 17.3% | [5] -27.1% | [6] -5.95%

CC/C=C/C1(C)C(=O)NC(=S)NC1=O
inactive: [1] 5.15% | [2] 3.1% | [3] -7.3% | [4] 1.7% | [5] 11.4% | [6] -2.95%

CNC1(c2ccc(F)cc2)CCCCC1
inactive: [1] -15.8% | [2] -23.1% | [3] -11.5% | [4] 8.05% | [5] -13.8% | [6] -30.8%

CN1C(=O)C(=CN(C)c2ccccc2)C(=O)N(C)C1=O
inactive: [1] 13.2% | [2] 8.4% | [3] 23.7% | [4] 13.5% | [5] 4.4% | [6] -8.85%

COc1ccccc1[As](=O)(O)c1ccccc1
inactive: [1] -6.45% | [2] -0.85% | [3] -1.45% | [4] -47.6% | [5] -11% | [6] 5.25%

O=C(c1ccccc1)C1CN(C2CCCC2)C1c1ccccc1 (stereo not given)
inactive: [1] -10.2% | [2] 7.6% | [3] -1.55% | [4] -27.3% | [5] 10.4% | [6] 16.1%

CN(C)C(=S)Oc1c(S(=O)(=O)F)ccc(Cl)c1Cl
active: [1] 96.3% | [2] 88% | [3] 98% | [4] 76.5% | [5] 95.2% | [6] 98.3%

O=C(O)CNCP(=O)(O)O
inactive: [1] -31.4% | [2] -23.1% | [3] -52.1% | [4] -15.1% | [5] -46.8% | [6] -20%

CC(C)(C)C1COP(=O)(C(C)(C)C)OC1 (stereo not given)
inactive: [1] -12.6% | [2] 6.1% | [3] -1.15% | [4] -38.6% | [5] 10.6% | [6] 16.2%

C[N+]12CCC(c3ccccc3)(CC1)C(O)C2 (stereo not given)
inactive: [1] -14.6% | [2] -4.75% | [3] 2.1% | [4] -5.15% | [5] 2.8% | [6] 8.1%

CCOP(=O)(OCC)/C(C#N)=C/c1cnc[nH]1
inactive: [1] -51.6% | [2] -30.6% | [3] -38% | [4] -17.2% | [5] -20.2% | [6] -54.5%

CC[C@@H]1[C@H]2C[C@H]3[C@@H]4N(C)c5ccccc5[C@]45C[C@@H](C2[C@H]5O)N3[C@H]1O (stereo not given in full)
inactive: [1] -12.4% | [2] -6.15% | [3] -5.15% | [4] 5.05% | [5] -13.7% | [6] 15.6%

O=C1NC(=O)C(=Cc2ccccn2)C(=O)N1
inactive: [1] -0.95% | [2] -25% | [3] -0.45% | [4] 18.6% | [5] -6.4% | [6] 2.3%

CCN=C=NCCCN(C)C
inactive: [1] -18.8% | [2] -8.8% | [3] -23.1% | [4] 0.25% | [5] -41.2% | [6] -6.35%

NC(=O)Cc1ccccc1
inactive: [1] -17.1% | [2] -14.9% | [3] -6.55% | [4] 8.75% | [5] -2.45% | [6] 24.9%

CC1=C(\C=C/C(C)=C/C=C/C(C)=C/C=C/C=C(C)\C=C\C=C(C)/C=C/C2=C(C)CCCC2(C)C)C(C)(C)CCC1
inactive: [1] 28.8% | [2] 9.35% | [3] 27.1% | [4] 26.4% | [5] 37.2% | [6] 45.5%

CCCC[N+]1(C)CCCC1c1cccnc1 (stereo not given)
inactive: [1] -15.5% | [2] -7.1% | [3] 5.3% | [4] -10.2% | [5] -10.8% | [6] -7.85%
